Compound activity (PubChem)
In the library only some 4.8% were active in any assay of this set; here they are far more common.
Beta cell apopt – inhibitors of cytokine-induced beta cell apoptosis, primary screen, luminescence | protection from apoptosis, % (test concentration not listed) | actives 0.8% (n = 300,000) | AID 435005, 2010 | INS-1E cytokine-induced death, ATP luminescence, 48 h; percent of positive-control rescue, neutral wells zero;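 active means Every replicate reaches about 75%, or at least half do and their mean reaches it too, limit read from the data; inconclusive means At least half of replicates reach the limit but their mean does not; inactive means Under half of replicates reach the limit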;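 further: higher means more ATP so stronger rescue from cytokine killing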
MPTP block – mitochondrial permeability transition pore inhibitors, primary screen, biochemical, isolated mouse mitochondria, absorbance; AID 602449, 2012; Ca2+ swelling absorbance, 30 min; inhibition, % at 10 µM; actives 1.4% (n = 360,000);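 active means inhibition of 50% or more, scaled per plate between neutral and stimulator controls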
Mdm2-MdmX inh – inhibitors of human Mdm2-MdmX association, primary screen, cell-based, luminescence, split luciferase, SaOS-2, uHTS | SaOS-2 split-luciferase Mdm2/MdmX complementation | inhibition, % at 8 µM | actives 3% (n = 330,000) | AID 485346, 2010;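 active means inhibition of at least 50% at 8 µM in the primary screen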
Target sequence (O15151 whole entry, looked up): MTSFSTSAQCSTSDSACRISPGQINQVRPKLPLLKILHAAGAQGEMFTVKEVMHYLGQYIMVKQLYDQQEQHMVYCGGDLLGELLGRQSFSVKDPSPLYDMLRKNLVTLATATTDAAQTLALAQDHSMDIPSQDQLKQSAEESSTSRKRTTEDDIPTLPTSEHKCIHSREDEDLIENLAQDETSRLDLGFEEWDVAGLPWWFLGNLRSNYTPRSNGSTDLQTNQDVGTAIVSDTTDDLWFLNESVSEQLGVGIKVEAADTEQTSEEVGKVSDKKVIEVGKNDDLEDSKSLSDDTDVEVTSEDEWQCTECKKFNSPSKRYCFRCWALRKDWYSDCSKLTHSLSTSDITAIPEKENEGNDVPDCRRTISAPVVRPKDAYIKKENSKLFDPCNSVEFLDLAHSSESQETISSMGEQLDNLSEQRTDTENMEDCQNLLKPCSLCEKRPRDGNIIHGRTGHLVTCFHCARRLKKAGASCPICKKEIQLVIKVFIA
Target sequence (Q00987 whole entry, looked up): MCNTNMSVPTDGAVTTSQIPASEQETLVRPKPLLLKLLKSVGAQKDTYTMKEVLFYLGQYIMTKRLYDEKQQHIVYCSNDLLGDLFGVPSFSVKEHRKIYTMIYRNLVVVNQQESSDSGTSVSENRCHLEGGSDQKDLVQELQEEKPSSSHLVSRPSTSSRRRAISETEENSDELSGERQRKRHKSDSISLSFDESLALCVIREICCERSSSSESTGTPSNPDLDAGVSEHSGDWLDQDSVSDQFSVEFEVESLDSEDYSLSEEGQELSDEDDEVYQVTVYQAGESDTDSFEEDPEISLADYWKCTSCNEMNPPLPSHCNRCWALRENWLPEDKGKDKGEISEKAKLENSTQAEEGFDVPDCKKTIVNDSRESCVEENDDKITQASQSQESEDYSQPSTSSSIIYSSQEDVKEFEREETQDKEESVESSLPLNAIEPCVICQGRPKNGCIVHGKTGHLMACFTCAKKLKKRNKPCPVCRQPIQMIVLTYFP
Calb FLC – C. albicans growth inhibition with fluconazole, primary screen, CaCi-2 strain, Alamar Blue fluorescence; C. albicans CaCi-2 (fluconazole-resistant clinical isolate) + fluconazole, 48 h; growth inhibition, % (no concentration beside the values); actives 0.57% (n = 300,000); AID 1979, 2009;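 active means growth inhibition above about 58% in most replicates, limit read from the data, passing the limit was not always enough; inconclusive means exactly half the replicates above a set limit; inactive means most replicates below a set limit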;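 further: all wells also contain fluconazole at 8 µg/ml as a sub-toxic cotreatment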
CSC inhib – cancer stem cell viability inhibitors, primary screen, luminescence; cancer stem cell-like cells viability; inhibition, % at 7.5 µM; actives 1.1% (n = 300,000); AID 2717, 2010; in the data active means inhibition above about 75%; inconclusive means no clear call, values can overlap the other calls; tested in HMLE shEcad cells
Mdm2 MdmX conf – Mdm2-MdmX complex disruptors, retested hits, confirmation, luminescence, single concentration; inhibition, % at 8 µM; shares compounds with Mdm2-MdmX inh; actives 55% (n = 10,000); Mdm2-MdmX binding, luminescent assay; in the data active means inhibition above about 40%
Full FLuc ctr – full-length luciferase signal inhibition, confirmation, counter-screen for Mdm2/MdmX interaction inhibitor project, cell-based, single concentration, SaOS-2. actives 77% (n = 6,200). SaOS-2 full-length luciferase counterscreen, luminescence. shares compounds with Mdm2-MdmX inh. inhibition, % at 8 µM;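 active means mean inhibition at 8 µM reaching about 37%, which flags the compound as non-specific, limit read from the data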;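 further: p53-null SaOS-2 cells with luciferase driven by a doxycycline-inducible promoter; compound on cells about two nights before reading with doxycycline added after day one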
Each line names hits and unclear results; the compound was inactive in the other large screens (follow-up assays come after a bar, where shown).

Cc1ccccc1C(=O)NC(CC(C)C)C(=O)OCC(=O)c1c(N)n(C)c(=O)n(C)c1=O (configuration not stated)	none
COc1ccc(-n2c(SCC(=O)Nc3ncc(Cl)cc3Cl)nc3ccccc32)cc1	Mdm2-MdmX inh 91 (no result: MPTP block) | Mdm2 MdmX conf 74 | Full FLuc ctr inactive
CCC(CC)NCc1ccc2c(c1)c1ccccc1n2CC	Mdm2-MdmX inh 56.6 | Mdm2 MdmX conf 43.2 | Full FLuc ctr 64.8
CCCNC(=O)c1ccc2c(=O)c(O)c(-c3cccc(Br)c3)[nH]c2c1	Beta cell apopt 98, Mdm2-MdmX inh 53, Calb FLC 114, CSC inhib 125 | Mdm2 MdmX conf 70 | Full FLuc ctr inactive
Cc1cc(OCC(=O)Nc2nccs2)c2c(C)cc(=O)oc2c1	Mdm2-MdmX inh 90.3 | Mdm2 MdmX conf inactive
CN(C)CCCNC(=O)C(=O)Nc1ccc2c(c1)N(S(=O)(=O)c1cccs1)CCC2	none (no result: CSC inhib)
Cc1ccc(CNC(=O)c2[nH]c(C(F)(F)F)nc2-c2ccccc2)cc1	none (no result: Beta cell apopt, Mdm2-MdmX inh, Calb FLC, CSC inhib)
CC(C)C[C@@]12C(=O)N(c3ccc(Br)cc3)C(=O)N1[C@H](c1ccc(Br)cc1)[C@@H]1C(=O)N(C(C)(C)C)C(=O)[C@@H]12	Mdm2-MdmX inh 60 | Mdm2 MdmX conf 70 | Full FLuc ctr 52
CCCNC(=O)COC(=O)c1ccccc1C(=O)c1ccc(Cl)c([N+](=O)[O-])c1	Mdm2-MdmX inh 97.5 | Mdm2 MdmX conf 88.2 | Full FLuc ctr 51.7
COc1ccc(-c2csc3nc(C(C)(C)C)oc(=O)c23)cc1OC	none
C=CCN=c1scc(-c2ccccc2)n1/N=C/c1ccccn1	Mdm2-MdmX inh 79 | Mdm2 MdmX conf 64 | Full FLuc ctr 42
CCn1c(=S)sc2c(=O)[nH]c(SCC(=O)Nc3cc(OC)ccc3OC)nc21	none
CSc1nc2ccc(NS(=O)(=O)c3c(Cl)cccc3Cl)cc2s1	none
Nc1c(S(=O)(=O)c2cccs2)c2nc3ccccc3nc2n1/N=C/c1cccc(O)c1	Mdm2-MdmX inh 79, CSC inhib 97 | Mdm2 MdmX conf 56 | Full FLuc ctr 86
CC(C)(C)NC(=O)C(c1ccc(-c2ccccc2)cc1)N(C[C@H]1CC[C@@H]([C@@H]2CC[C@H](CO)O2)O1)C(=O)c1cccc(Cl)c1 (some centres not stated)	Mdm2-MdmX inh 50 (no result: Beta cell apopt, Calb FLC, CSC inhib) | Mdm2 MdmX conf inactive
CCOCCCNC(=O)/C(C#N)=C/c1cc(OC)c(O)c([N+](=O)[O-])c1	none
CCOc1ccc(NC(=O)CC2C(=O)N(C)C(=S)N2CCCc2ccccc2)cc1 (configuration not stated)	none
COc1ccc(CN2C(=O)c3ccccc3C(/C=N\OCc3ccc(F)cc3)C2=O)cc1 (configuration not stated)	none
Cc1ccnc(NC(=O)Cc2ccc(-c3ccccc3)cc2)c1	Mdm2-MdmX inh 90.7 | Mdm2 MdmX conf 94.0 | Full FLuc ctr 144.8
Cc1ccccc1-c1nc(CN2CCC(C(=O)NCCC3=CCCCC3)CC2)c(C)o1	Mdm2-MdmX inh 57.6 | Mdm2 MdmX conf inactive | Full FLuc ctr 76.5
CC1(C(=O)NS(=O)(=O)C2CC2)CCCN(C(=O)c2ccc(C(F)(F)F)cc2)C1 (configuration not stated)	none (no result: Beta cell apopt, Mdm2-MdmX inh, Calb FLC, CSC inhib)
Cc1nc2ccccc2c2oc(C(=O)NCCCN3CCCC(C)C3)cc12 (configuration not stated)	none
Nc1cc2ccncc2c2ccccc12	Mdm2-MdmX inh 84.4 (no result: Calb FLC) | Mdm2 MdmX conf 84.2 | Full FLuc ctr 50.2
COc1ccc(OC)c(Nc2c3ccccc3nc3ccccc23)c1	Mdm2-MdmX inh 73, CSC inhib inconclusive | Mdm2 MdmX conf 65 | Full FLuc ctr 60
CCC(CC)C1C(C#N)=C(N)Oc2n[nH]c(C)c21 (configuration not stated)	Mdm2-MdmX inh 52 | Mdm2 MdmX conf inactive
Cc1ccc(NNC(=O)c2cc(C)on2)c(C)c1	none
c1ccc(SC23CCCCN(CCC2)C32OCCO2)cc1 (configuration not stated)	none (no result: Beta cell apopt, Mdm2-MdmX inh, Calb FLC, CSC inhib)
Cc1cccc2sc(NNC(=O)c3ccc(S(=O)(=O)N4CCc5ccccc5C4)cc3)nc12	Beta cell apopt 92, Mdm2-MdmX inh 83, CSC inhib 103 | Mdm2 MdmX conf 82 | Full FLuc ctr 76
O=C(CN1C(=O)S/C(=C\C=C\c2ccccc2)C1=O)Nc1cccc(O)c1	Mdm2-MdmX inh 99.3, Calb FLC inconclusive, CSC inhib 93.0 | Mdm2 MdmX conf inactive
CC(C)CCN1C(=O)c2ccc(C(=O)Nc3ccccc3C(=O)O)cc2C1=O	none
Cc1ccc(S(=O)(=O)N2CCOCC2)cc1NC(=O)c1cc([N+](=O)[O-])ccc1N1CCOCC1	none
c1ccc2c(-c3nnc4n3CCCCC4)cc(-c3ccncc3)nc2c1	none (no result: Beta cell apopt)
CSc1ccc(OC2(C)CCN(Cc3cc4ccccc4o3)C2)cc1 (configuration not stated)	none (no result: Beta cell apopt, Mdm2-MdmX inh, Calb FLC, CSC inhib)
CCOc1cc(/C=C(/C#N)C(=O)Nc2ccc(O)cc2)cc(Br)c1O	Mdm2-MdmX inh 69.7 | Mdm2 MdmX conf 62.5 | Full FLuc ctr 86.3
CCC(C(=O)Nc1c(C)cccc1C)n1c(-c2ccc(-c3ccccc3)cc2)nc2ccccc21 (configuration not stated)	none (no result: Beta cell apopt, Mdm2-MdmX inh, Calb FLC, CSC inhib)
O=S(=O)(c1ccccc1)N1CCN(C(=S)Nc2ccc(F)cc2)CC1	none (no result: Beta cell apopt)
Nc1cccc2nc3ccccc3cc12	Mdm2-MdmX inh 58.0 (no result: Beta cell apopt, Calb FLC, CSC inhib) | Mdm2 MdmX conf 78.5 | Full FLuc ctr inactive
OCCN1CCN(c2ncnc3ccc(Br)cc23)CC1	Mdm2-MdmX inh 51.1 (no result: Beta cell apopt, CSC inhib) | Mdm2 MdmX conf 60.4 | Full FLuc ctr 44.8
O=C(NCCOc1ccccc1)c1ccccc1SCC(=O)N1CCCC1	none (no result: Calb FLC)
O=c1c2cc3ccccc3n2cnn1Cc1ccccc1F	Mdm2-MdmX inh 54 | Mdm2 MdmX conf 41 | Full FLuc ctr 84
Fc1cnc(N/N=C/c2ccc(-c3ccc(Br)cc3)o2)nc1N1CCOCC1	Mdm2-MdmX inh 59.5 | Mdm2 MdmX conf inactive
O=C(CSc1nnnn1-c1cccc(Cl)c1)Nc1ccc2c(c1)CCC2	Mdm2-MdmX inh 71.2 (no result: MPTP block) | Mdm2 MdmX conf inactive | Full FLuc ctr 59.9
Cc1cc(C(=O)N/N=C/c2ccc([N+](=O)[O-])o2)c(C)o1	none
N#Cc1cc(-c2ccccc2)oc1/N=C/c1ccccc1O	Mdm2-MdmX inh 53 (no result: CSC inhib) | Mdm2 MdmX conf 57 | Full FLuc ctr 105
Cc1ccc(-c2nn(-c3ccccc3)cc2/C=C/C(=O)Nc2nccs2)cc1	Mdm2-MdmX inh 72 | Mdm2 MdmX conf 43 | Full FLuc ctr 37
COc1ccc(-c2csc3nc(-c4ccc(C)cc4)oc(=O)c23)cc1OC	Mdm2-MdmX inh 92.3 | Mdm2 MdmX conf inactive
